Data: PubChem BioAssay
Values joined by “and” are separate entries in the source; they are usually repeats but may differ in a detail not shown here. Equal values may be shown once. Active and inactive are the calls of the source. Cut-off read from the data, not from the text of the source, unless noted: active = inhibition above about 80%; inactive = the rest.

Tests used:
[1] = LFS_MB_P medulloblastoma growth inhibition, cell-based, chromothripsis tumors, cisplatin or BGB combos (AID 1671449); details: LFS_MB_P medulloblastoma cells;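 note: cells exposed for 96 hours; 0% = vehicle DMSO and 100% = killing by high DMSO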
[2] = HDN33 neuroblastoma growth inhibition, cell-based, chromothripsis tumors, cisplatin or BGB combos (AID 1671450); details: HDN33 neuroblastoma cells, stronger effect = higher value;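 note: cells exposed to compound for four days; 0% = vehicle DMSO and 100% = cell killing by high DMSO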
[3] = ICB984 medulloblastoma cell growth inhibition, synergistic combos for chromothripsis tumors, cisplatin or BGB combos (AID 1671451; call rule not given here;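 note: cells exposed for 96 hours before readout; 0% = vehicle DMSO and 100% = killing by high DMSO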); details: ICB984 medulloblastoma cells, drug combinations, stronger effect = higher value
[4] = LFS_MB_1R medulloblastoma cell growth inhibition, synergistic combos for chromothripsis tumors, cisplatin or BGB combos (AID 1671452); details: LFS_MB_1R medulloblastoma cells, stronger effect = higher value;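 note: cells exposed for 96 hours before readout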
[5] = HTB85 osteosarcoma cell growth inhibition, synergistic combos for chromothripsis tumors, BGB or cisplatin IC20 combos (AID 1671453); details: HTB85 osteosarcoma cells, drug combinations, stronger effect = higher value;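 note: cells exposed for 96 hours before readout; 0% = vehicle DMSO and 100% = high DMSO killing control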
[6] = CRL2098 osteosarcoma cell growth inhibition, synergistic combos for chromothripsis tumors, BGB or cisplatin IC20 combos (AID 1671454); details: CRL2098 osteosarcoma cells, drug combinations, stronger effect = higher value;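 note: cells exposed for 96 h before readout; 0% = vehicle DMSO and 100% = killing by high DMSO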
[7] = HD-MB03 medulloblastoma cell growth inhibition, synergistic combos for chromothripsis tumors, BGB or cisplatin IC20 combos (AID 1671455; in the data active = inhibition above about 83%;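 note: 0% = vehicle DMSO and 100% = high DMSO as cytotoxic control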); details: HD-MB03 medulloblastoma cells, stronger effect = higher value
[8] = UWB1.289 ovarian carcinoma cell growth inhibition, synergistic combos for chromothripsis tumors, BGB or cisplatin combos (AID 1671456); details: UWB1.289 ovarian carcinoma cells, stronger effect = higher value;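 note: cells exposed to compound for four days; 0% = vehicle DMSO and 100% = killing by high DMSO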
[9] = LFS_MB_2R medulloblastoma cell growth inhibition, synergistic combos for chromothripsis tumors, cisplatin combos (AID 1671457); details: LFS_MB_2R medulloblastoma cells, stronger effect = higher value;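 note: cells exposed to compound for four days before readout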
[10] = MDA-MB-436 breast carcinoma cell growth inhibition, synergistic combos for chromothripsis tumors, BGB or cisplatin combos (AID 1671458; call rule not given here;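 note: cells exposed for 96 hours; 0% = vehicle DMSO and 100% = killing by high DMSO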); details: MDA-MB-436 breast carcinoma growth inhibition, drug combinations, stronger effect = higher value
[11] = UWB1.289_BRCA1 ovarian cancer growth, cell-based, BGB or cisplatin combinations (AID 1671459); details: UWB1.289 BRCA1 ovarian carcinoma, drug combinations, stronger effect = higher value
[12] = human astrocyte viability loss, single and combined drugs, cytotoxicity control for chromothriptic childhood tumor combination screen, cell-based, BGB or cisplatin IC20 combos (AID 1671460); details: Human astrocytes, drug combinations, stronger effect = higher value;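 note: cells exposed to compounds for 96 hours before viability readout; 0% = vehicle and 100% = killing control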
[13] = growth inhibition of BT084 medulloblastoma cells, cell-based, ICGC_MB145, cisplatin and BGB IC40 combos (AID 1671461); details: drug combinations, stronger effect = higher value;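 note: cells exposed to drugs for 96 hours; 0% = vehicle DMSO and 100% = high DMSO full killing control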
[14] = growth inhibition of RCMB18 medulloblastoma cells, cell-based, cisplatin and BGB IC40 combos (AID 1671462); details: stronger effect = higher value;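 note: cells exposed to compound for four days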
[15] = growth inhibition of CRL1545 osteosarcoma cells, cell-based, cisplatin and BGB IC20 combos (AID 1671464); details: stronger effect = higher value;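 note: cells exposed to compound for 96 hours before readout; 0% = vehicle DMSO and 100% = high DMSO killing control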
[16] = at 0.5 µM, stronger effect = higher value
[17] = measured here: combination with BGB IC20, at 0.005 µM
[18] = measured here: combination with BGB IC40, at 0.005 µM
[19] = measured here: combination with BGB IC40, at 0.05 µM
[20] = measured here: combination with cisplatin, at 0.5 µM, stronger effect = higher value
[21] = measured here: combination with cisplatin, at 5 µM, stronger effect = higher value
[22] = measured here: with BGB IC20 combination, at 0.5 µM
[23] = measured here: with cisplatin IC20 combination, at 0.5 µM
[24] = measured here: 5 uM single agent, at 5 µM
[25] = measured here: combination with cisplatin, at 0.5 µM
[26] = measured here: combination with cisplatin, at 5 µM
[27] = measured here: with BGB IC20, at 0.5 µM
[28] = measured here: with BGB IC20, at 5 µM
[29] = measured here: with cisplatin IC20, at 0.5 µM
[30] = measured here: with cisplatin IC20, at 5 µM
[31] = measured here: combination with BGB at IC20, at 0.5 µM
[32] = measured here: combination with cisplatin at IC20, at 0.5 µM
[33] = measured here: combo with BGB at IC20, at 0.5 µM
[34] = measured here: combo with cisplatin at IC20, at 0.5 µM
[35] = measured here: inhibition with BGB combination, at 0.05 µM
[36] = measured here: inhibition with cisplatin combination, at 0.05 µM
[37] = measured here: BGB combination, at 0.5 µM
[38] = measured here: BGB combination, at 5 µM
[39] = measured here: cisplatin combination, at 0.5 µM
[40] = measured here: cisplatin combination, at 5 µM
[41] = BGB combination, concentration series, at 5 µM
[42] = cisplatin combination, concentration series, at 5 µM
[43] = measured here: combo with BGB IC20, at 0.5 µM
[44] = measured here: combo with cisplatin IC20, at 0.5 µM
[45] = cisplatin combination, at 0.5 µM
[46] = measured here: BGB IC40 combination 0.05 uM, at 0.05 µM
[47] = measured here: BGB IC40 combination, at 0.05 µM

With CC(=CC(=O)OCCCCCCCCC(=O)O)CC1OCC(CC2OC2C(C)C(C)O)C(O)C1O (stereo unspecified) the inhibition [1, 16] was -17% (inactive) and -23.9% (inactive), the inhibition [1, 17] was -2.94% and -18.6% and the inhibition [1, 18] was -25.4% and -12.1%. For the same compound, the inhibition [1, 19] was -14.3% and -15.6%, the inhibition [1, 20] was -17.5% and -24.1% and the inhibition [1, 21] was -33.1% and 1.08%. For the same compound, the inhibition ([2]; BGB combo, at 5 µM) was -14.8% and -17.7%, the inhibition ([2]; at 0.5 µM) was -9.45% (inactive) and -27.8% (inactive) and the inhibition ([2]; cisplatin combo, at 5 µM) was 6.33% and -11.4%. The inhibition [2, 22] was -8.51% and -26.5%, the inhibition [2, 23] was -15.9% and -22.8% and the inhibition ([2]; single agent, at 5 µM) was -7.18% and -31.8%. For the same compound, the inhibition ([3]; BGB IC20 combo, at 0.005 µM) was -1.97% and -19.7%, the inhibition ([3]; BGB IC40 combo, at 0.005 µM) was -39% and 3.24% and the inhibition ([3]; BGB IC40 combo, at 0.05 µM) was -33.4% and -9.88%. The inhibition ([3]; at 0.5 µM) was -17% (inactive) and -12.7% (inactive), the inhibition ([3]; cisplatin combo, at 0.05 µM) was -38.6% and -12.9% and the inhibition ([3]; cisplatin combo, at 0.5 µM) was -14.9% and -15.5%. For the same compound, the inhibition ([3]; cisplatin combo, at 5 µM) was -35% and -37.3%, the inhibition [3, 24] was -25.3% and -26.1% and the inhibition ([4]; at 0.5 µM) was -33.1% (inactive) and -17.5% (inactive). The inhibition [4, 19] was -28.7% and -19%, the inhibition [4, 25] was -76% and -15.9% and the inhibition [4, 26] was -33.5% and -12.5%. For the same compound, the inhibition ([5]; at 0.5 µM) was -4.51% (inactive) and -3.63% (inactive), the inhibition [5, 27] was -6.68% and -16.9% and the inhibition [5, 28] was 0.575% and -34.3%. The inhibition [5, 29] was -18.6% and 8%, the inhibition [5, 30] was -13.7% and -38.9% and the inhibition ([5]; single agent, at 5 µM) was 1.75% and -9.62%. The inhibition ([6]; at 0.5 µM) was -26.3% (inactive) and -42.8% (inactive), the inhibition [6, 31] was -3.72% and -29.5% and the inhibition [6, 32] was -3.83% and -44%. The inhibition ([7]; at 0.5 µM) was -5.45% (inactive) and -14.3% (inactive), the inhibition [7, 33] was -13% and -2.83% and the inhibition [7, 34] was -4.76% and -27.9%. For the same compound, the inhibition ([8]; at 0.5 µM) was -10.9% (inactive) and -9.1% (inactive), the inhibition [8, 35] was -7.06% and -24.4% and the inhibition [8, 36] was -16.6% and -1.73%. For the same compound, the inhibition ([9]; at 0.5 µM) was -29.1% (inactive) and -8.5% (inactive), the inhibition [9, 25] was -31.2% and -4.9% and the inhibition [9, 26] was -23.6% and -39.7%. The inhibition ([10]; at 0.5 µM) was -14.5% (inactive) and -24.2% (inactive), the inhibition [10, 37] was -14.9% and -16% and the inhibition [10, 38] was -17.5% and -14.8%. For the same compound, the inhibition [10, 39] was -18.1% and -43.4%, the inhibition [10, 40] was -22.7% and -18.3% and the inhibition [11, 41] was 0.308% and -20.1%. For the same compound, the inhibition ([11]; at 0.5 µM) was -2.59% (inactive) and -13% (inactive), the inhibition [11, 42] was 9.16% and -8.98% and the inhibition ([12]; at 0.5 µM) was 9.62% (inactive) and -5.3% (inactive). The inhibition [12, 43] was 10.3% and 3.21%, the inhibition [12, 44] was 3.29% and -21.1% and the inhibition ([13]; at 0.5 µM) was -23.1% (inactive) and -16.1% (inactive). The inhibition [13, 45] was -23.9% and -16.7%, the inhibition ([13]; cisplatin combination, at 5 µM) was -18.9% and -3.71% and the inhibition [13, 46] was -21.3% and 12.3%. For the same compound, the inhibition ([13]; single agent, at 5 µM) was -11.4% and -22.4%, the inhibition ([14]; at 0.5 µM) was -6.07% (inactive) and -7.9% (inactive) and the inhibition ([14]; cisplatin combo, at 5 µM) was -30.1% and -5.18%. For the same compound, the inhibition [14, 47] was 6.38% and -10.7%, the inhibition [14, 25] was 18.9% and -20.9% and the inhibition ([14]; single agent, at 5 µM) was -45.8% and -19.9%. The inhibition ([15]; at 0.5 µM) was -2.77% (inactive) and -21.4% (inactive), the inhibition [15, 22] was -13.1% and -9.57% and the inhibition [15, 23] was 2.38% and -30.2%. The inhibition ([15]; single agent, at 0.05 µM) was 22.2% and -47.2% and the inhibition ([15]; single agent, at 5 µM) was 3.87% and -28.5%.
With C=C(C)C1CCC2(C(=O)O)CCC3(C)C(CCC4C5(C)CCC(O)C(C)(C)C5CCC43C)C12 (stereo unspecified) the inhibition [1, 16] was -26.5% (inactive), the inhibition [1, 17] was -25.5% and the inhibition [1, 18] was 15.5%. The inhibition [1, 19] was -1.2%, the inhibition [1, 20] was -45.1% and the inhibition [1, 21] was -28.2%. The inhibition ([2]; BGB combo, at 5 µM) was -9.64%, the inhibition ([2]; at 0.5 µM) was -2.09% (inactive) and the inhibition ([2]; cisplatin combo, at 5 µM) was -9.94%. The inhibition [2, 22] was -1.87%, the inhibition [2, 23] was -3.24% and the inhibition ([2]; single agent, at 5 µM) was -1.41%. It also gave an inhibition ([3]; BGB IC20 combo, at 0.005 µM) of -15.2%, an inhibition ([3]; BGB IC40 combo, at 0.005 µM) of -18.6% and an inhibition ([3]; BGB IC40 combo, at 0.05 µM) of 9.33%. The inhibition ([3]; at 0.5 µM) was -29.1% (inactive), the inhibition ([3]; cisplatin combo, at 0.05 µM) was 9.33% and the inhibition ([3]; cisplatin combo, at 0.5 µM) was -38%. For the same compound, the inhibition ([3]; cisplatin combo, at 5 µM) was -7.17%, the inhibition [3, 24] was -4.58% and the inhibition ([4]; at 0.5 µM) was -20% (inactive). It also gave an inhibition [4, 19] of -20.5%, an inhibition [4, 25] of -33% and an inhibition [4, 26] of -12.9%. The inhibition ([5]; at 0.5 µM) was -2.9% (inactive), the inhibition [5, 27] was -17.7% and the inhibition [5, 28] was -3.73%. For the same compound, the inhibition [5, 29] was -4.54%, the inhibition [5, 30] was 5.41% and the inhibition ([5]; single agent, at 5 µM) was -0.003%. For the same compound, the inhibition ([6]; at 0.5 µM) was -11.7% (inactive), the inhibition [6, 31] was -25.6% and the inhibition [6, 32] was 19.7%. The inhibition ([7]; at 0.5 µM) was -2.78% (inactive), the inhibition [7, 33] was -2.46% and the inhibition [7, 34] was -4.95%. The inhibition ([8]; at 0.5 µM) was 0.66% (inactive), the inhibition [8, 35] was -7.77% and the inhibition [8, 36] was -4.44%. For the same compound, the inhibition ([9]; at 0.5 µM) was 0.87% (inactive), the inhibition [9, 25] was -5.32% and the inhibition [9, 26] was 12.1%. The inhibition ([10]; at 0.5 µM) was -18.9% (inactive), the inhibition [10, 37] was -9.2% and the inhibition [10, 38] was -5.74%. It also gave an inhibition [10, 39] of -43.5%, an inhibition [10, 40] of 3.21% and an inhibition [11, 41] of -4.55%. The inhibition ([11]; at 0.5 µM) was -1.24% (inactive), the inhibition [11, 42] was -5.38% and the inhibition ([12]; at 0.5 µM) was 6.79% (inactive). The inhibition [12, 43] was -11.2%, the inhibition [12, 44] was 21% and the inhibition ([13]; at 0.5 µM) was -12.4% (inactive). For the same compound, the inhibition [13, 45] was -2.33%, the inhibition ([13]; cisplatin combination, at 5 µM) was -35.9% and the inhibition [13, 46] was 10.4%. For the same compound, the inhibition ([13]; single agent, at 5 µM) was -5.82%, the inhibition ([14]; at 0.5 µM) was -0.59% (inactive) and the inhibition ([14]; cisplatin combo, at 5 µM) was -5.83%. For the same compound, the inhibition [14, 47] was 12.3%, the inhibition [14, 25] was -32.4% and the inhibition ([14]; single agent, at 5 µM) was 7.3%. The inhibition ([15]; at 0.5 µM) was -2.94% (inactive), the inhibition [15, 22] was -13.1% and the inhibition [15, 23] was 2.15%. For the same compound, the inhibition ([15]; single agent, at 0.05 µM) was -25.4% and the inhibition ([15]; single agent, at 5 µM) was 16.8%.
